The record followed here is PubChem BioAssay (NCATS).

Values without a mark were called inactive. Records with an inconclusive call do not appear. Calls of active or inactive are those of the source. Unless noted, calls follow the shape of the dose curve; as a rule, active = well fitted curve in the direction sought with a large enough effect; inconclusive = small, poorly fitted or top-dose-only effect, or another doubt; inactive = no such curve, though single readings can be large; an effect the other way counts as inactive or inconclusive.

The nature of assay [1]: Cell Viability - BJ (AID 421; calls by dose curve;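 also: potency is read from the fitted curve at half-maximal effect; cells exposed to compound for 40 hours at 37 °C before readout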). Conditions: BJ fibroblast viability, qHTS. In outline: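 Normal human BJ foreskin fibroblasts, 1500/well in complete medium, treated 40 hr at 37 °C. Cellular ATP by CellTiter-Glo luminescence; normalized to DMSO and 100 uM tamoxifen, AC50 from Hill fit.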
(In qHTS, concentration-response curves come from the screen itself.)

Assay [2] is described as follows: Cell Viability - HepG2 (AID 433; calls by dose curve;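 also: potency is read from the fitted curve at half-maximal effect; potency for ATP loss meaning cytotoxicity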). The conditions noted are these: qHTS. In outline:
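In this qHTS format, a 40 h, 37 °C compound incubation of HepG2 cells in complete medium precedes a 20 min CellTiter-Glo step at room temperature. Tamoxifen and doxorubicin serve as positive controls; Hill-equation fits yield AC50.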

Assay [3] in a line: Cell Viability - MRC5 (AID 434; calls by dose curve;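 also: potency is read from the fitted curve at half-maximal effect; potency reflects cytotoxicity seen as loss of intracellular ATP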). The conditions noted are these: MRC5 lung fibroblast viability, qHTS. In outline: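 MRC5 normal human lung fibroblasts (1500/well) were treated with compounds for 40 hr at 37 °C in complete medium, and viable cells were measured as intracellular ATP by CellTiter-Glo luminescence. AC50 came from Hill fits, normalized to DMSO and 100 uM tamoxifen.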

Assay [4] in a line: Cell Viability - NIH 3T3 (AID 541).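 Also: plate controls were DMSO alone for no effect and tamoxifen positive control for full effect; nearly all actives have a fitted effect of over 25% in size.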 The conditions noted are these: NIH 3T3 cell viability, qHTS; at 92.2 µM (top of the series). In outline: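 Mouse NIH 3T3 fibroblasts, 1000 cells/well, rested 5 hr at 37 °C, then exposed to compound for 40 hr at 37 °C in complete medium. Viability read as intracellular ATP by CellTiter-Glo luminescence; AC50 from Hill-equation fits of concentration-response data.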

The nature of assay [5]: Cell Viability - HUV-EC-C (AID 542). Also: nearly all actives have a fitted effect of over 35% in size. Also: potency is read from the fitted curve at half-maximal effect. Conditions: HUV-EC-C endothelial cell viability, qHTS; series mostly up to 92.2 µM. In outline:
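HUV-EC-C human vascular endothelial cells, 1000/well, exposed to compound for 40 hr at 37 °C in complete medium. Intracellular ATP was read by CellTiter-Glo luminescence. AC50 came from Hill-equation fits of concentration-response data.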

The nature of assay [6]: Cell Viability - SH-SY5Y (AID 544).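 Also: 0% = DMSO alone and -100% = 100 µM tamoxifen; nearly all actives have a fitted effect of over 55% in size.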 Conditions: SH-SY5Y neuroblastoma cell viability; series mostly up to 92.2 µM. In outline: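 SH-SY5Y human neuroblastoma cells (1500/well) incubated 5 h, then compound-treated 40 h at 37 °C in complete medium. Viability read as intracellular ATP by CellTiter-Glo luminescence after 20 min; AC50 from Hill-equation fits of qHTS concentration-response.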

The nature of assay [7]: Cell Viability - Renal Proximal Tubule (AID 545).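 Also: 0% = DMSO only and -100% = 100 µM tamoxifen; nearly all actives have a fitted effect of over 40% in size.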 Conditions: renal proximal tubule cells viability; series mostly up to 91.7 µM. In outline: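 In this qHTS format, normal rat kidney-derived proximal tubule cells in complete culture medium receive compound titrations, then sit 40 hours at 37 °C before luciferase-based ATP quantitation; potency is reported as AC50 from concentration-response curves.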

A short description of assay [8]: Cell Viability - Jurkat (AID 426;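 active = dose-dependent loss of cell ATP signal giving a full or clear fitted curve, ranked by lower potency value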; also: potency is read from the fitted curve at half-maximal effect). The conditions noted are these: qHTS. In outline: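 Jurkat (Clone E6-1) cells, 5000/well in complete medium, exposed to compounds for 40 hr at 37C; intracellular ATP measured by CellTiter-Glo luminescence after 20 min at room temperature. AC50 from Hill fits.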
Assay [9] in a line: Cell Viability - Hek293 (AID 427;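 active = compounds whose dose-response curve shows a full or clear partial loss of cell viability, called from curve shape rather than a numeric limit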;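 also: potency is read from the fitted curve at half-maximal effect; cells exposed to compound for 40 hours at 37 °C before reading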). Conditions: qHTS. In outline: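 HEK293 cells in complete medium were exposed to compound for 40 hr at 37 °C, then cellular ATP was read by CellTiter-Glo luminescence. Data were normalized to DMSO (basal) and 100 uM tamoxifen (100% inhibition), and AC50 came from Hill fits.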
A short description of assay [10]: Cell Viability - SK-N-SH (AID 435; calls by dose curve;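 also: potency is read from the fitted curve at half-maximal effect; compound exposure lasted 40 h at 37 °C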). Conditions: SK-N-SH neuroblastoma cell viability qHTS. In outline:
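Human neuroblastoma line, 40 h exposure at 37 °C, ATP quantified via luciferase luminescence; DMSO and 100 uM tamoxifen define 0 and 100% inhibition for AC50 fitting.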

For assay [11], the target named is Mitogen-activated protein kinase 10 (Mus musculus) (UniProt Q61831). The assay is described as follows: JNK3 AlphaScreen Assay (AID 530; active = well fitted curve in either direction with a large enough effect, not every such curve was filed as active;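 also: kinase came from lysate of stimulated human HepG2 cells; signal reports phosphorylation of biotinylated GST-cJun 1-79 at Ser73 with 10 µM ATP; % is scaled to controls: 0 for no effect and ±100 for the full control effect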). The conditions noted are these: JNK3 lysate, c-Jun phosphorylation; series mostly up to 57.1 µM. In outline:
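Inhibitors reduce antibody binding to phosphorylated biotin-cJun, lowering AlphaScreen luminescence. Lysates from HepG2 cells pre-activated by IL-1beta plus TNF-alpha supplied JNK3; compounds were titrated.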
(In general: Alpha assays give light when donor and acceptor beads are brought close together.)

Assay [12] in a line: Cell Viability - N2a (AID 540).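 Also: plate controls were DMSO alone for no effect and tamoxifen control for full effect; nearly all actives have a fitted effect of over 45% in size.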 The conditions noted are these: N2a mouse neuroblastoma cell viability; series mostly up to 92.2 µM. In outline: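 Mouse neuroblastoma N2a cells, 1500/well, exposed to compounds 40 h at 37 °C in complete medium. Viability measured as cellular ATP by CellTiter-Glo luminescence; AC50 from Hill fits of concentration-response.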
The nature of assay [13]: Cell Viability - H-4-II-E (AID 543). Also: % is scaled to controls: 0 for no effect and ±100 for the full control effect; nearly all actives have a fitted effect of over 35% in size. Conditions: H-4-II-E rat hepatoma viability; series mostly up to 92.2 µM. In outline: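 Rat hepatoma H-4-II-E cells, 1500 per well, treated 40 h at 37 °C in complete medium. Cellular ATP read by CellTiter-Glo luminescence; AC50 from Hill fits of concentration-response.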
The nature of assay [14]: Cell Viability - Mesenchymal (AID 546).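 Also: cells exposed to compound for 40 hours before reading; 0% = DMSO only and -100% = 100 µM tamoxifen.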 Conditions: mesenchymal cells viability, qHTS; series mostly up to 91.7 µM. In outline:
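Normal human renal glomerulus-derived kidney mesenchymal cells, 1000 per well in complete medium, were treated with compounds for 40 hr at 37 °C. Viability was read as intracellular ATP by CellTiter-Glo luminescence; AC50 values came from Hill-equation fits of qHTS concentration-response data.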

The nature of assay [15]: AP1 Signaling Pathway (AID 357; active = well fitted curve in either direction with a large enough effect, not every such curve was filed as active; also: % is scaled to controls: 0 for no effect and ±100 for the full control effect). Conditions: ME-180 AP-1-bla reporter, EGF-induced, beta-lactamase ratio, 5 h; series mostly up to 17.2 µM. In outline: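 Cells are seeded overnight, exposed to compound titrations and an EC50 level of EGF for 5 hours at 37 °C, then loaded with CCF4 dye for 2.5 hours. Beta-lactamase activity under the AP-1 element is read as a blue/green ratio.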

Assay [16] addresses Cytochrome P450 1A2 (Homo sapiens) (UniProt P05177). The assay is described as follows: p450-cyp1a2 (AID 410; calls by dose curve;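 also: -100% = full effect of reference inhibitor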). Conditions: recombinant CYP1A2, luciferin-ME demethylation, luminescence; series mostly up to 57 µM. In outline: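 20nM CYP1A2 with 100uM Luciferin-ME (at Km) in 100mM KPO4; compound preincubated 10 min, NADPH regeneration added, 60 min at room temperature. Luciferin quantified by luminescence after detection reagent; normalized to 57 uM furafylline.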

The nature of assay [17]: NFAT Signaling Pathway (AID 444; active = well fitted curve in either direction with a large enough effect, not every such curve was filed as active;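 also: carbachol stimulus at about its EC50 of 1 µM final; % is scaled to controls: 0 for no effect and ±100 for the full control effect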). The conditions noted are these: Jurkat NFAT-bla M1, carbachol, beta-lactamase ratio, 5 h. In outline: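 Jurkat cells carrying an NFAT-driven β-lactamase reporter and co-transfected muscarinic M1 receptor were treated with compound plus carbachol (1 uM final, an EC50 level) for 5 h at 37 °C. CCF4 loading followed for 1 h at RT; 460/530 nm ratio gave %activity.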

In assay [18] the target is Glucocorticoid receptor (Homo sapiens) (UniProt P04150). The assay is described as follows: GR-GFP Redistribution (AID 450;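 active = compounds whose dose series gives a full or clear partial fitted curve of increased nuclear translocation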; also: potency is read from the fitted curve at half-maximal effect). Conditions: U2OS GR-GFP nuclear translocation, laser cytometry, 2 h.
For assay [19] the target is unchanged. The assay is described as follows: GR-EFC Redistribution (AID 451; calls by dose curve; also: potency is read from the fitted curve at half-maximal effect). The conditions noted are these: CHO-K1 GR-EFC translocation, beta-gal luminescence, 2 h. In outline: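 CHO-K1 cells stably expressing nuclear-localized β-gal enzyme acceptor and GR fused C-terminally to the enzyme donor fragment; ligand-driven nuclear translocation restores β-gal by complementation. Compounds titrated up to 46 uM final, 2 h at 37 °C; luminescence read.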

A short description of assay [20]: Stat Signaling Pathway (AID 446; active = well fitted curve in either direction with a large enough effect, not every such curve was filed as active;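 also: ME-180 cervical cancer cells given 40 pM IL-6 alongside compound; SIE-controlled beta-lactamase reporter measured as 460/530 nm FRET emission ratio; % is scaled to controls: 0 for no effect and ±100 for the full control effect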). The conditions noted are these: ME-180 SIE beta-lactamase reporter, IL-6 stimulated, 5 h; series mostly up to 17.2 µM. In outline: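 ME-180 cells carrying a SIE-driven beta-lactamase reporter are stimulated with 40 pM IL-6 for 5 h at 37C in the presence of compound. The 460/530 nm FRET substrate ratio is read after 2.5 h at RT. Data are normalised to 300 pM IL-6 and to 125 nM JAK inhibitor controls.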

Chain of Glucocorticoid receptor (Homo sapiens) (P04150 whole entry, looked up, the tested form may be a part): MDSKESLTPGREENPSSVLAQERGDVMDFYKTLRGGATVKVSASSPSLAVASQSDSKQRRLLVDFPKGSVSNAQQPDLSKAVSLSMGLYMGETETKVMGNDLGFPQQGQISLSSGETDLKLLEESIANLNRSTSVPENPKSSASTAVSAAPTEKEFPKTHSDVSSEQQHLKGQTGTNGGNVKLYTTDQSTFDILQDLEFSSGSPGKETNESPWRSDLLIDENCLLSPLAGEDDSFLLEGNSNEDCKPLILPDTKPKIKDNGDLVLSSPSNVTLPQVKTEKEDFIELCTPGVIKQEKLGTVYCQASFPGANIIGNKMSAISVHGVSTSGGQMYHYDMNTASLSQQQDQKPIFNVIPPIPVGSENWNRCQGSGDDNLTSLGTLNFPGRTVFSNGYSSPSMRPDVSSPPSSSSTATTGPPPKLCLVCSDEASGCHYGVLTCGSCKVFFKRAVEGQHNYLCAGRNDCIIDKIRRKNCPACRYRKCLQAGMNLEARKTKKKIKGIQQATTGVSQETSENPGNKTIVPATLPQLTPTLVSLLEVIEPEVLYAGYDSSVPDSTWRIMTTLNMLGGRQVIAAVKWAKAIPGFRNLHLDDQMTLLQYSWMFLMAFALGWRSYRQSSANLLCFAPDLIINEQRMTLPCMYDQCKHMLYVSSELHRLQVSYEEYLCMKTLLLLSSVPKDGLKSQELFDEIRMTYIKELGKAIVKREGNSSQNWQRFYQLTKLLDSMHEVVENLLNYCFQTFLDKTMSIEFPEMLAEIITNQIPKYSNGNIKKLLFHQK
Chain of Cytochrome P450 1A2 (Homo sapiens) (P05177 whole entry, looked up): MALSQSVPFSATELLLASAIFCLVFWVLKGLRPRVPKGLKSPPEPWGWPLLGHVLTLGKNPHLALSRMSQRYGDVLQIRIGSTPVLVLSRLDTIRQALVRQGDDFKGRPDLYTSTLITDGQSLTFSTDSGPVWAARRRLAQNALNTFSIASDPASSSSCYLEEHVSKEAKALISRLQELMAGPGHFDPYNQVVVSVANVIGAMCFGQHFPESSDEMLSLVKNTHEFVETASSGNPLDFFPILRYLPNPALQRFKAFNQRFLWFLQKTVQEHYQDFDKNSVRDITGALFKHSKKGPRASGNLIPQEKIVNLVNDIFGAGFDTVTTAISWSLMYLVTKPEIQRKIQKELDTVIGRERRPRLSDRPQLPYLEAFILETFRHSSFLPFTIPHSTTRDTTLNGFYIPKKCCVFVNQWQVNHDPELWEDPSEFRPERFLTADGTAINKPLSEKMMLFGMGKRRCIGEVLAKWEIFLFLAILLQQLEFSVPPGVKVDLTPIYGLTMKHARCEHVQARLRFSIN

As for `Clc1ccc(C(c2ccc(Cl)cc2)C(Cl)(Cl)Cl)cc1`, the Potency in assay [1] is over 92 µM; in [2], over 92 µM; in assay [3], over 92 µM; in assay [5], 50.1 µM (active). In addition, the activity change, negative = cytotoxicity in [4] was -24.2%. The Potency result in assay [6] was “inactive”. Further, the molecule was called inactive in [7].
As for `CC(C)NC(C)C`, the Potency in assay [1], in assay [8], in [9], in [2], in assay [3] and in assay [10] was over 92 µM in each case. Also, the result in [11], in assay [12], in [7] and in [14] was inactive. In addition, in assay [4], the activity change, negative = cytotoxicity is -15.2%. In addition, the Potency entry in [5], in [13] and in [6] was “inactive” throughout.
For the molecule `O=P1(N(CCCl)CCCl)NCCCO1` (stereo not drawn), the outcome in assay [15], in assay [11], in assay [12], in assay [7] and in [14] was inactive. The Potency entry in assay [16], in assay [5], in assay [13] and in assay [6] was “inactive” throughout. Further, the Potency in assay [1], in [8], in [9], in [2], in [3] and in assay [10] was over 92 µM in each case. The Potency in [18] and in [19] was over 46 µM each time. Moreover, the activity change, negative = inhibition in assay [17] (at 38 µM (top of the series)) is 4.3%. In assay [4], the activity change, negative = cytotoxicity is 2.35%.
In the case of `CCCCC/C=C\C/C=C\C/C=C\C/C=C\CCCC(=O)NCC(=O)O`, the outcome in assay [15] and in assay [11] was inactive. In assay [16], the Potency entry was “inactive”. In [17] (at 38 µM (top of the series)), the activity change, negative = inhibition is -2.7%. The Potency in [18] is over 46 µM.
`CC(NC(C)(C)C)C(=O)c1cccc(Cl)c1` (stereo not drawn): the outcome in assay [15] and in [20] was inactive. The activity change, negative = inhibition in assay [17] (at 17.2 µM (top of the series)) was -27.5%. In assay [18], the Potency was over 20.6 µM.
`C[N+]1(C)[C@@H]2CC(OC(=O)[C@H](CO)c3ccccc3)C[C@H]1[C@@H]1O[C@@H]12` (stereo partly drawn): the outcome in assay [15] and in [20] was inactive. In addition, the activity change, negative = inhibition in assay [17] (at 17.2 µM (top of the series)) is -68.4% (active). The Potency in assay [18] was over 20.6 µM.
As to `C[C@]1(O)CC[C@H]2[C@@H]3CCC4=CC(=O)CC[C@]4(C)[C@@]3(F)[C@@H](O)C[C@@]21C`, the Potency in assay [1], in assay [8], in assay [9], in assay [2], in assay [3] and in [10] was over 92 µM throughout. The outcome in [11], in assay [12], in assay [7] and in assay [14] was inactive. Besides, the Potency entry in assay [5], in assay [13] and in assay [6] was “inactive” throughout.
`COC(=O)C(c1ccccc1)C1CCCCN1` (stereo not drawn): the Potency in assay [1], in [8], in assay [9], in assay [2], in assay [3] and in [10] was over 92 µM throughout. For the same molecule, the call in [11], in [12], in assay [7] and in [14] was inactive. The activity change, negative = cytotoxicity in assay [4] is -13.4%. For the same molecule, the Potency entry in assay [5], in assay [13] and in assay [6] was “inactive” in each case.
Consider `[N-]=[N+]=CC(=O)OC[C@H](N)C(=O)O`, for which the outcome in [15] and in [20] was inactive. Also, in assay [17] (at 17.2 µM (top of the series)), the activity change, negative = inhibition is -1.72%.
